# A selection: hits, their analogues and other compounds. The true share with any hit is near 3.7%.
# DRV1 agonist: qHTS for Agonists of Human Resolvin D1 Receptor DRV1. Probable G-protein coupled receptor 32 (Homo sapiens), O75388. CHO-K1 GPR32 beta-arrestin PathHunter luminescence, 90 min; zero percent set by DMSO-only wells. activation, % at 76.9 µM. hit rate 2.5% among 48,000;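 active = activation of at least 60% and not above a set upper limit, about 1 call in 100 departs from these limits; inconclusive = activation of 40% to 60%, or above that upper limit; inactive = activation under 40%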; also: 0% is about no effect
# Target sequence (O75388 whole entry, looked up): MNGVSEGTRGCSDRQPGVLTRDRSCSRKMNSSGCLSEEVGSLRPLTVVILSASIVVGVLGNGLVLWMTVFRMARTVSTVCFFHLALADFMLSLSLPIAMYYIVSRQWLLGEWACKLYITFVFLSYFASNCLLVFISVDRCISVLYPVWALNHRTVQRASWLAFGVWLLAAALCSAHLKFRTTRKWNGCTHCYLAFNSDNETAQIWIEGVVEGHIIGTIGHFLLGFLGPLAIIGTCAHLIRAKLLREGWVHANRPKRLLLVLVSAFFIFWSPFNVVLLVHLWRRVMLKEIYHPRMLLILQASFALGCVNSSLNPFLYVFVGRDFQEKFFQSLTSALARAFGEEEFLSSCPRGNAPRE
#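 Beta-arrestin recruitment read-out: luminescence from complemented beta-Gal in CHO-K1 GPR32 PathHunter cells, measured 1 h after detection reagent at ambient temperature following 90 min compound exposure at 37 °C; DMSO served as basal (EC0) control.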
# HTT-AS act: Primary qHTS for Identification of Small Molecule Activators of Huntingtin-Antisense Promoter Activity; HEK293 HTT-AS promoter firefly luciferase reporter, 24 h; response scale: percent change from vehicle, -100% = no light; Potency, µM (doses to about 57.5 µM), inactives show top-dose activity change, positive = activation, actives largely listed as activators; hit rate 0.24% among 48,000; AID 1508624, 2021; also: potency is read from the fitted curve at half-maximal effect; nearly all actives have a fitted effect of over 55% in size
#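 HEK293 cells carrying firefly luciferase reporters were seeded at 2,500 per well in Opti-MEM and cultured for 24 h. They were then treated with compounds at up to 57.5 uM final for 24 h at 37 degrees C before Dual-Glo luminescence readout.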
# HTT promoter inh: Primary qHTS for Identification of Small Molecule Inhibitors of Huntingtin Promoter Activity; HEK293 HTT promoter firefly luciferase reporter, 24 h; AID 1508623, 2021; hit rate 0.93% among 48,000; Potency, µM (doses to about 57.5 µM), for inactives: top-dose activity change, negative = inhibition, actives largely listed as inhibitors; also: potency is read from the fitted curve at half-maximal effect; nearly all actives have a fitted effect of over 50% in size
#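 HEK293 luciferase promoter-reporter cells (2,500/well) plated 24 h, then compounds added at up to 57.5 uM final for 24 h at 37 °C. Firefly luminescence by Dual-Glo, normalized to vehicle (0%) and zero RLU (-100%).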
# An asterisk follows results filed as active; ? = inconclusive; . = no result shown; [ ] = dose if it differs, or a comment. Unless noted, calls follow the shape of the dose curve; as a rule, active = well fitted curve in the direction sought with a large enough effect; inconclusive = small, poorly fitted or top-dose-only effect, or another doubt; inactive = no such curve, though single readings can be large; an effect the other way counts as inactive or inconclusive.
SMILES,DRV1 agonist,HTT-AS act,HTT promoter inh
COc1ccccc1CNC(=O)c1ccc(-c2nc(CS(=O)(=O)c3ccc(C)cc3)c(C)o2)cc1,-4,.,.
CCc1nc(C)cn1S(=O)(=O)c1ccc(Cl)c(Cl)c1OC,19,-89%,13µM*
CC(C)(C)c1nnc(NS(=O)(=O)c2ccccc2)s1,?,-6%,-6%
COc1ccc(-c2cc3nccn3c(Nc3ncccc3C(N)=O)n2)cc1OC,.,-5%,4%
CCOC(=O)c1ccc(NC(=O)CC2Sc3ccc(C(F)(F)F)cc3NC2=O)cc1 (stereo unspecified),22,-34%,?
Cc1ccc(OCCCC(=O)Nc2sc3c(c2C(N)=O)CCC(C)C3)cc1 (stereo unspecified),12,.,.
O=C(CCN1CCN(CCO)CC1)N1c2ccccc2Sc2ccc(C(F)(F)F)cc21,-6,-8%,2%
CN1CCc2c(sc3c2C(=O)NC(c2ccc(OC(=O)c4ccc(Cl)cc4)cc2)N3)C1 (stereo unspecified),33,7%,21%
CCN(C(=O)c1c(O)c2c(Cl)cccc2n(C)c1=O)c1ccccc1,.,0%,-12%
O=C(COc1ccc(F)cc1)NC1CC(=O)N(c2ccc3c(c2)OCCO3)C1 (stereo unspecified),115*,-10%,-12%
O=C(c1ccc(CSc2nc3ccncc3n2Cc2cccc(F)c2)cc1)N1CCCCC1,38,-21%,?
CC1CCc2c(sc(NC(=O)CCCOc3ccccc3)c2C(N)=O)C1 (stereo unspecified),96*,-1%,1%
Cc1ccc(C)c(NS(=O)(=O)c2ccc3c(c2)n(C)c(=O)n3C)c1,7,-8%,-32%
Cc1ccccc1-n1c(Cn2nc(-c3cccc(O)c3)c3c(N)ncnc32)nc2cccc(C)c2c1=O,.,-42%,?
COc1cc2c(cc1Cc1cccc(Cl)c1F)c(=O)c(C(=O)O)cn2[C@H](CO)C(C)C,.,-31%,?
Cc1ccccc1NC(=O)c1c(NC(=O)c2ccccc2)sc2c1CCC2,0,15%,9%
O=C(Cn1c(=O)oc2cc(S(=O)(=O)NCc3ccccc3)ccc21)Nc1cccc(F)c1,67*,-34%,-31%
Cc1nc(-c2ccc(F)cc2)sc1CCNC(=O)c1ccco1,-3,?,7%
CCCCc1ccc(NS(=O)(=O)c2cc3c4c(c2)CC(=O)N4CCC3)cc1,105*,-35%,?
O=C(Cn1c(=O)oc2cc(S(=O)(=O)N3CCCC3)ccc21)Nc1ccc(OC(F)(F)F)cc1,?,-24%,?
C=CC(=O)Nc1cc2c(Nc3ccc(F)c(Cl)c3)ncnc2cc1OCCCN1CCOCC1,1,-41%,-11%
COc1cccc(OC)c1-c1cc(C(=O)NC2(C(=O)O)C3CC4CC(C3)CC2C4)nn1-c1ccnc2cc(Cl)ccc12 (stereo unspecified),.,-8%,5%
COc1ccc(CCN2C(=O)c3[nH]nc(-c4ccccc4O)c3C2c2ccccc2)cc1 (stereo unspecified),11,-30%,?
COc1ccccc1OCc1nc(-c2cccc(C)c2)no1,77*,10µM*,69%
CCC(C)NC(=O)Cn1c(=O)cc(-c2ccccc2)c2c(C)nn(C)c21 (stereo unspecified),10,-18%,-16%
SMILES,DRV1 agonist,HTT-AS act,HTT promoter inh
CCc1ccc(CNC(=O)c2cc3ccccn3n2)cc1,3,?,11%
COc1ccc(NS(=O)(=O)c2ccc3c(c2)CCN3C(=O)C2CC2)cc1OC,21,-91%,4µM*
COc1ccc(NC(=O)C2CCN(c3ccc(Sc4ccc(C)cc4)nn3)CC2)cc1,64*,-14%,-9%
Cc1cccc(OCC(=O)Nc2ccc3oc(-c4ccccc4F)nc3c2)c1,121*,?,19%
CC1CCN(S(=O)(=O)c2ccc(C(=O)Nc3sc4c(c3C(N)=O)CC(C)(C)NC4(C)C)cc2)CC1,-30,-16%,-16%
CSc1ncc(Cl)c(C(=O)Nc2ccc(S(=O)(=O)N3CCC(C)CC3)cc2)n1,-2,-26%,?
Clc1ccc(C2(c3ccc(-c4cn[nH]c4)cc3)CCNCC2)cc1,.,-34%,?
CCCCN(CC)C(=O)c1cc2c(=O)n3ccccc3nc2n1C,-10,10%,30%
COc1ccc(-c2cn3nc(SCC(=O)Nc4ccccc4F)ccc3n2)cc1,-12,-92%,4µM*
COc1ccc2sc(N(Cc3cccnc3)C(=O)c3ccc4c(c3)OCCO4)nc2c1,-7,-20%,11µM*
Cc1ccc2nc(-c3cc(NC(=O)COc4ccc(C)c(C)c4)ccc3Cl)oc2c1,-11,2.5µM*,7%
Cc1ccc(-n2ncc3c(NCCc4ccccc4)ncnc32)cc1,94*,?,17%
COc1ccc(CCNc2ncnc3c2cnn3-c2ccc(C)c(Cl)c2)cc1,?,8%,-6%
Cc1ccc(-c2nc3scc(CCNS(=O)(=O)c4ccc(F)c(C)c4)n3n2)cc1,20,-26%,-26%
CCc1ccccc1-n1nnc(-c2nsc(NC(=O)c3ccc(C)c(C)c3)n2)c1C,72*,-67%,?
CSc1ccc(CCNC(=O)CCc2c(C)nc3cc(-c4ccccc4)nn3c2C)cc1,-4,-68%,2µM*
Cc1ccccc1Nc1c(-c2cccnc2)nc2cccc(C)n12,0,-19%,?
Cc1ccc(OCCn2nnc3sc4c(c3c2=O)CCC(C)C4)cc1 (stereo unspecified),14,3%,6%
COc1ccc(-c2nn(C)c3sc(C(=O)Nc4cccc(F)c4)cc23)cc1OC,-7,-26%,?
Cc1nn(S(=O)(=O)c2ccc(C(C)(C)C)cc2)c(C)c1S(=O)(=O)N1CCCCCC1,1,-7%,-4%
Cc1ccc(Cl)cc1-n1ncc2c(N3CCC(C)CC3)ncnc21,62*,-29%,?
COc1ccc(NC(=O)CCSc2nc(-c3ccc(OC)cc3)cc(C(F)(F)F)n2)cc1,-13,-12%,-5%
COc1ccc(CCNC(=O)CCc2c(C)nc3cc(-c4ccccc4)nn3c2C)cc1OC,70*,-82%,?

# Compound activity from PubChem.
